According to PubChem BioAssay (Tox21):
A number with no mark means an inactive call. Entries that show only a call come without a potency. Activity calls are given as the source filed them. Calls follow the shape of the full dose curve.

Each molecule was assayed against Acetylcholinesterase (Homo sapiens) (UniProt P22303) (assay: Acetylcholinesterase (AChE) small molecule antagonists: enzyme-based qHTS assay with human liver microsomes (AID 1347399; also: nearly all actives have a fitted effect of over 60% in size)). Details: Potency: qHTS inhibition; outcome: qHTS inhibition; series mostly up to 115 µM.
In short: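 Recombinant human AChE (50 mU/mL in the enzyme mix) and human liver microsomes (0.25 mg/mL final) were preincubated with compound and NADPH (0.25 mg/mL final) for 30 min at 37 C. Acetylthiocholine/DTNB was then added; thiocholine was read colorimetrically after 10 min at room temperature.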

Acetylcholinesterase (Homo sapiens), sequence (P22303 whole entry, looked up): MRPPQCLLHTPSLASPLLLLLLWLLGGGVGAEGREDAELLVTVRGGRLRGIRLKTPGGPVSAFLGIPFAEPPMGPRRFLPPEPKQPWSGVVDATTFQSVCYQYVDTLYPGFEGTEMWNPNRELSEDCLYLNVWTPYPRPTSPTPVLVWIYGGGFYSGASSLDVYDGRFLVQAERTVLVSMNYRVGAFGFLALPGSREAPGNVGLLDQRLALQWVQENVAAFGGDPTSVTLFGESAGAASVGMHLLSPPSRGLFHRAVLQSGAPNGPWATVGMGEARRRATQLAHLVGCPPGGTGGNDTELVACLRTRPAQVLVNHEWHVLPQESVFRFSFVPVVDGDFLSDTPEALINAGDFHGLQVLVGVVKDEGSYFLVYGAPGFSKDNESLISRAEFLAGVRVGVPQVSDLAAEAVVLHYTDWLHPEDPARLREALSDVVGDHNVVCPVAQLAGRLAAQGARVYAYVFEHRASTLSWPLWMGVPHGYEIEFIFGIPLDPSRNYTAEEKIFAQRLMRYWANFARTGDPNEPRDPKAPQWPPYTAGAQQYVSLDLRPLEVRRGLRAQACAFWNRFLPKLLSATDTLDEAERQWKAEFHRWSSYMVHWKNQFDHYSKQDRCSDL

Q: Which Potency does the source give for `Cc1cn([C@H]2C[C@H](N=[N+]=[N-])[C@@H](CO)O2)c(=O)[nH]c1=O` here?
A: inactive

Q: With `CCn1cc(C(=O)O)c(=O)c2cc(F)c(N3CCNCC3)nc21` as the molecule, how does the Potency read?
A: inactive

Q: `CCCCCCCCCCCCI` was tested. Which Potency did it give?
A: inactive

Q: With `O=C(Nc1ccc(C(=O)O)c(O)c1)c1ccccc1` as the molecule, how does the Potency read?
A: inactive

Q: How did the Potency turn out when `CCCCCCCC(=O)Oc1c(Br)cc(C#N)cc1Br` was run?
A: inactive

Q: With `CCC(O)OCCCOC` (stereo not given) as the molecule, how does the Potency read?
A: inactive

Q: How did the Potency turn out when `Cc1ccccc1Cl` was run?
A: inactive

Q: For `Cc1cccc(OCC(O)CNC(C)(C)C)c1C` (stereo not given), which Potency is on record?
A: inactive

Q: For `CC(=O)O[C@H]1C[C@@H]2CC[C@@]1(C)C2(C)C`, which Potency is on record?
A: inactive

Q: With `CC1(C)OC[C@@H]2O[C@@]3(C(=O)O)OC(C)(C)O[C@H]3[C@@H]2O1` as the molecule, how does the Potency read?
A: inactive

Q: With `O=C1CC(c2ccc(Cl)cc2)CC(=O)N1` as the molecule, how does the Potency read?
A: inactive

Q: `O=C1CCc2ccccc2O1` was tested. Which Potency did it give?
A: inactive

Q: `COCCOCCOCCO` was tested. Which Potency did it give?
A: inactive

Q: With `c1cc(CN2CCCCC2)cc(OCCCNc2nc3ccccc3s2)c1` as the molecule, how does the Potency read?
A: inactive

Q: Which Potency does the source give for `N#Cc1cc2ccccc2c2ccccc12` here?
A: inactive

Q: With `CN1CCN(C)CC1` as the molecule, how does the Potency read?
A: inactive

Q: For `CCCCCCCCOC(C)=O`, which Potency is on record?
A: inactive

Q: Which Potency does the source give for `CNC1(C)C2CCC(C2)C1(C)C` (stereo not given) here?
A: inactive

Q: Which Potency does the source give for `CCCOC(=O)CCCCC(=O)OCCC` here?
A: inactive

Q: How did the Potency turn out when `Cc1cccc(C(=O)O)c1` was run?
A: inactive

Q: How did the Potency turn out when `COC(=O)c1ccccc1C` was run?
A: inactive

Q: `CCO/C([O-])=N/c1c[n+](N2CCOCC2)no1` was tested. Which Potency did it give?
A: inactive

Q: With `CC(C)(C)c1ccc(O)c(C(C)(C)C)c1` as the molecule, how does the Potency read?
A: inactive

Q: For `CCC(=O)OCc1ccccc1`, which Potency is on record?
A: inactive

Q: How did the Potency turn out when `Oc1ccccc1F` was run?
A: inactive

Q: For `CCC(=O)CC(C)CC` (stereo not given), which activity change, negative = inhibition is on record?
A: 0% [at 0.435 µM]

Q: With `NNc1nc(-c2ccc([N+](=O)[O-])cc2)cs1` as the molecule, how does the Potency read?
A: inactive

Q: Which Potency does the source give for `OC1OC[C@@H](O)[C@H](O)[C@H]1O` (stereo not given in full) here?
A: inactive

Q: How did the Potency turn out when `Nc1nc2ccccc2[nH]1` was run?
A: inactive

Q: `Cc1ccc(C(=O)O)o1` was tested. Which Potency did it give?
A: inactive

Q: Which Potency does the source give for `CCCCC(=O)O[C@]1(C(=O)CO)[C@@H](C)C[C@H]2[C@@H]3CCC4=CC(=O)C=C[C@]4(C)[C@@]3(F)[C@@H](O)C[C@@]21C` here?
A: inactive

Q: `CC1=C(C/C=C(\C)CCC[C@H](C)CCC[C@H](C)CCCC(C)C)C(=O)c2ccccc2C1=O` was tested. Which Potency did it give?
A: inactive

Q: Which Potency does the source give for `C=CC(=O)Nc1cc2c(Nc3ccc(F)c(Cl)c3)ncnc2cc1OCCCN1CCOCC1` here?
A: inactive

Q: How did the Potency turn out when `O[C@@H](c1cc(C(F)(F)F)nc2c(C(F)(F)F)cccc12)[C@H]1CCCCN1` was run?
A: inactive

Q: How did the Potency turn out when `CCCCCCCCCCCCCCCCCC#N` was run?
A: inactive

Q: Which Potency does the source give for `CCOc1ccc(NC(C)=O)cc1` here?
A: inactive

Q: `CCNc1ccccc1` was tested. Which Potency did it give?
A: inactive

Q: `CC(C)(C)c1cccc(C(C)(C)C)c1O` was tested. Which Potency did it give?
A: inactive

Q: `CN(C)CCN1CCOCC1` was tested. Which Potency did it give?
A: inactive

Q: With `CC(C)(C)c1cc(CCC(=O)OCC(COC(=O)CCc2cc(C(C)(C)C)c(O)c(C(C)(C)C)c2)(COC(=O)CCc2cc(C(C)(C)C)c(O)c(C(C)(C)C)c2)COC(=O)CCc2cc(C(C)(C)C)c(O)c(C(C)(C)C)c2)cc(C(C)(C)C)c1O` as the molecule, how does the Potency read?
A: inactive
